Laboratory results reported in the OligoGym collection.
Further: reference of the scale not given here.

These sequences were tested against LRRC1 (assay: pooled miR-30 sensor sort-seq; sequence = guide strand). Details: shRNA.
In the case of TTGCCTGTGACACCTCTGCAGG, the sensor-assay potency score (higher = more potent) was -1.09.
TTTCGTAATTTGACTAGCTGGA was tested, and the sensor-assay potency score (higher = more potent) was 0.0536.
Sequence TTTCTGTAAGAACTAACTCAGT has a sensor-assay potency score (higher = more potent) of -0.926.
In the case of TCTGTTGACAGCACGCTCGTTC, the sensor-assay potency score (higher = more potent) was 0.237.
In the case of TTCTTCTAGTCTTCGCAGCTGG, the sensor-assay potency score (higher = more potent) was -0.37.
TCTCTTGACAAGTAGGTTCAGA was tested, and the sensor-assay potency score (higher = more potent) was -0.443.
Sequence TAGTTTTCCAATGCCATCCGGA has a sensor-assay potency score (higher = more potent) of -0.337.
TAGCTGGAAAAATTGCTCGGGC showed a sensor-assay potency score (higher = more potent) of -0.498.
TTCTAGTCTTCGCAGCTGGGTA was tested, and the sensor-assay potency score (higher = more potent) was -0.92.
In the case of TTTTGTTTGAGTCCAGTCCTTT, the sensor-assay potency score (higher = more potent) was -0.559.
TTGACAGCACGCTCGTTCCAGG showed a sensor-assay potency score (higher = more potent) of -1.01.
In the case of TTTTCTGTAAGAACTAACTCAG, the sensor-assay potency score (higher = more potent) was -0.115.

Each sequence was assayed against LRRC45 in the same assay as above. Details: shRNA.
AATAGTCTCCATCAAGTCGAGG was tested, and the sensor-assay potency score (higher = more potent) was -1.73.
TGACTGATCTGGTTGTTGCGGA gave a sensor-assay potency score (higher = more potent) of 0.13.
TGAACTTCCGCTCCAACTCGTC showed a sensor-assay potency score (higher = more potent) of -0.925.
TGACATGCTGGTCATCTCCTGC was tested, and the sensor-assay potency score (higher = more potent) was -0.943.
In the case of TTCAGCTCAGCTGACATGCTGG, the sensor-assay potency score (higher = more potent) was -0.387.
Work on TTGGCAGCAGACAAGTCTCTGA yielded a sensor-assay potency score (higher = more potent) of -0.793.
